According to PubChem BioAssay AID485297 (National Center for Advancing Translational Sciences (NCATS), 2010):
The campaign covered roughly 320,000 compounds. About 9,100 (2.8%) were called active. Another 3% or so got no clear call; they are omitted. Calls come from the whole dose curve; as a rule, active = well fitted activation curve with a large enough effect; inconclusive = small, poorly fitted or top-dose-only effect; inactive = no such curve, though single readings can be large or run the other way. Shown is part of a subset that was picked to be rich in actives.

test: qHTS Assay for Rab9 Promoter Activators; settings: Huh7 Rab9 promoter-luciferase reporter, luminescence, 24 h; series mostly up to 9.22 µM; activation, negative = inhibition: at the top concentration; note: nearly all actives have a fitted effect of over 60% in size; for activation, negative = inhibition: % of control where 0% means no effect
Method in brief: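 Luminescence from Amplite-detected luciferase (10 minutes, ambient) reports Rab9 promoter activation. Before that, stable Rab9-luciferase Huh7 cells (1500/well, reduced-serum OP-MEM I plus 10% FBS) were exposed to compound for 24 hours at 37C.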
Potency is the fitted concentration of half-maximal effect.

activation, negative = inhibition, inactive:
Cc1cc(C)n2nc(C(=O)Nc3cccc(S(=O)(=O)N4CCOCC4)c3)nc2n1 -0.106%
CC(C)(CSc1nncn1/N=C/c1ccco1)NS(=O)(=O)c1ccc(Cl)cc1 -3.33%
CN(C1CCS(=O)(=O)C1)S(=O)(=O)c1ccc2ccccc2c1 (stereo not drawn) 0.342%
CC(C)CN(C(=O)CSc1nncn1C)C1CCS(=O)(=O)C1 (stereo not drawn) 1.54%
CC(NC(=O)c1cccc(S(=O)(=O)N2CCc3ccccc3C2)c1)c1ccco1 (stereo not drawn) -7.93%
COc1ccc(S(=O)(=O)N2CCOCC2)cc1NC(=O)CSc1cc(C)ccc1C -1.36%
Cc1ccc(-c2nnc(-n3nnc4ccccc43)c3ccccc23)cc1 0.115%
COc1ccccc1C(CNC(=O)c1cccc(S(=O)(=O)Nc2ccc(F)cc2)c1)N(C)C (stereo not drawn) -11.7%
COC(=O)C1CCN(C(=O)c2cc(=O)[nH]c3ccccc23)CC1 -3.49%
Cc1cc(C)nc(Nc2cc([N+](=O)[O-])ccc2C)n1 -11.1%
CCCSC(=S)NC1CCS(=O)(=O)C1 (stereo not drawn) -23.7%
Cc1occc1-c1nnc(SCC(=O)NC2CCCCC2)o1 -0.222%
CCn1c(=S)sc2c(=O)n(CC(=O)Nc3ccc(OC)cc3)c(C)nc21 3.7%
CC(CCc1ccccc1)NC(=O)c1cnc(Cl)c(Cl)c1 (stereo not drawn) -1.69% [at 1.84 µM]
CCOC(=O)c1c(C)[nH]c(C(=O)NCCN2CCOCC2)c1C -1.3%
CCN(CC)c1ccc2oc(=O)c(C)nc2c1 -3.4%
CCC(=O)Nc1ccc(C(=O)NNC(=O)c2ccc(Cl)cc2)cc1 -2.77%
CO[C@H]1[C@@H]2C=CO[C@@H](O[C@H]3O[C@@H](CO)[C@H](O)[C@@H](O)[C@@H]3O)[C@@H]2[C@@]2(CO)O[C@@H]12 -3.32%
Nc1c(C(=O)OCC(=O)Nc2ccc(OC(F)F)cc2)[nH]c(=O)[nH]c1=O 0.105%
Cc1ccc(NC(=O)O/N=C/c2cccc([N+](=O)[O-])c2)cc1 4.71%
Cc1cc(O)ccc1-c1cnc2ccccc2n1 22.3%
COc1ccccc1C(=O)Nc1ccc(OCC(=O)N2CCCCC2)cc1 -4.82%
CCOc1ccc(NC(=O)CN(C)C(=O)Cn2c(=O)cnc3ccccc32)cc1OCC 3.18%
Cc1ncc(CO)c(/C=N/NC(=O)c2cccc(S(=O)(=O)N3CCCC3)c2)c1O -4.79%
COc1cccc(-c2nnc(SCCOc3ccc4c(C)cc(=O)oc4c3)o2)c1 0.56%
Cc1ccc(NC(=O)CN2CCC(C(N)=O)CC2)cc1[N+](=O)[O-] 18.2%
CC(=O)Oc1cccc(C(=O)Nc2ccccc2NC(=O)c2cccc(OC(C)=O)c2)c1 -3.88%
COc1ccc(CC2c3cc(OC)c(OC)cc3CC[N+]2(C)CCC(=O)OCCCCCOC(=O)CC[N+]2(C)CCc3cc(OC)c(OC)cc3C2Cc2ccc(OC)c(OC)c2)cc1OC (stereo not drawn) -6.08%
c1ccc(CN2CCC(N=C3NN=C(c4ccc5c(c4)OCCO5)CS3)CC2)cc1 12.9%
COc1nc(-c2ccc(Cl)cc2)ccc1-c1noc(-c2cccs2)n1 14.7%
Cc1nc(Cl)cc(N/N=C/c2ccccc2)n1 21.6%
CS(=O)(=O)N1CCN(C(=O)Cc2ccccc2)CC1 2.51%
CN(C)S(=O)(=O)c1cccc(NC(=S)N/N=C/C(=O)c2ccccc2)c1 -3.18%
CC(Sc1nnc(C2CC2)n1C1CC1)C(=O)Nc1ccc(C(N)=O)cc1 (stereo not drawn) -0.304%
Cc1nc(C)c(-c2csc(NCCc3ccccc3)n2)s1 -3.17%
O=C(Nc1ccc(Br)cc1)C1CCC(=O)N1Cc1ccccc1Cl (stereo not drawn) -2.51%
O=C(CN1CCc2cc3c(cc2C1)OCCCO3)Nc1ccccc1 -2.47%
Cc1c(NC(=O)c2cc(-c3ccc(Br)cc3)on2)c(=O)n(-c2ccccc2)n1C 1.87%
Cc1cccc(Nc2nnc(SCC(=O)c3c(N)n(C4CC4)c(=O)[nH]c3=O)s2)c1C -5.09%
CCCCN(Cc1ccccc1)C(=O)C1CCN(Cc2sccc2C)CC1 -0.806%
N#Cc1c(NC(=O)C2CC(Cl)=CCC2C(=O)O)sc2c1CCCCC2 (stereo not drawn) 0.959%
COc1ccc(NC(=O)CSc2nc3ccccc3c(=O)n2C)cc1 -9.43%
CC(C)c1ccc(S(=O)(=O)N2CCN(C(C)C(=O)NC3CCCC3)CC2)cc1 (stereo not drawn) -5.78%
Cc1ccc(S(=O)(=O)N2CCCCC2)cc1C(=O)N1CCN(CCO)CC1 -5.51%
CCc1noc(C)c1C(=O)N1CCN(S(=O)(=O)c2cccc(C(F)(F)F)c2)CC1 13.5%
Cc1ccc(S(=O)(=O)NCC(=O)Nc2ccc3c(c2)OCCO3)cc1 0.138%

Potency, active:
O=c1c(-c2ccccc2)coc2cc(O)ccc12 2820 nM
Cc1ccsc1C(=O)N/N=C/c1ccc([N+](=O)[O-])cc1 3550 nM
Cc1ccc(NC(=O)c2sccc2C)cc1[N+](=O)[O-] 1780 nM
Cc1cnc(NC(=O)c2ccc(Cl)nc2)s1 2820 nM
O=[N+]([O-])c1ccc2oc(-c3cccc(O)c3)nc2c1 3160 nM
Cc1ccc(C(=O)Nc2ccc(C)c(S(=O)(=O)N(C)C)c2)s1 1000 nM
Cc1ccc(C(=O)NNC(=O)c2ccc3c(c2)OCCO3)cc1 3980 nM
Cc1ccc(-n2nc3cc(C)c(NC(=O)c4cccnc4)cc3n2)cc1 3550 nM
Brc1ccccc1/C=N/Nc1nc2ccccc2o1 2820 nM
CCN1/C(=C/C(=S)Nc2ccccc2)Sc2ccccc21 2820 nM
COc1ccc(-n2nnnc2-c2nc3ccccc3s2)cc1 2820 nM
COc1cccc2cc(C(N)=O)/c(=N\NC(=O)c3ccccc3)oc12 3550 nM
